For 105 compounds, inhibition results are on record in PubChem BioAssay AID1663 (Broad Institute, 2009).

The campaign covered roughly 300,000 compounds. About 660 (0.22%) were called active.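 The calls were made as follows: active = mean replicate score, as percent of positive control, at or above 50; inconclusive = mean below 50 but at least one replicate at or above 50; inactive = mean and every replicate below 50.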 For the sample, actives were picked, then their nearest neighbours and some compounds at random.

A short description of this test: inhibitors of platelet dense granule secretion, primary screen, cell-based, MLPCN, human platelets (AID 1663). To be noted: human platelet-rich plasma, SFLLRN dense granule ATP release, luminescence; stronger effect = higher value;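 compounds screened at 7.5 µM in platelet-rich plasma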.
`CCCC(C)C(=O)OCC(=O)Nc1c(Br)cc(C)cc1Br` (stereo not given): the inhibition (as a rule, the change of the read-out against control, counted positive when it falls) was 20.5% (inactive). In the case of `Cc1ccc(Oc2nc(-c3ccccn3)nc3ccccc23)cc1` it was 7.76% (inactive); in that of `c1ccc2[nH]c(-c3nc4ccccc4[nH]3)nc2c1`, 76.6% (active). For `COc1cc(/C=N/Nc2nn3cnnc3c3ccccc23)cc(OC)c1OC` the value was 11.5% (inactive); for `COc1cccc(C(C(=O)NC2CCCC2)N(C(=O)c2ccco2)c2cccc(C(C)=O)c2)c1OC` (stereo not given), -1.88% (inactive); for `Cc1nc(CC(=O)NNS(=O)(=O)c2ccc(F)c(Cl)c2)cs1`, 12.2% (inactive). For `O=C1/C(=C/c2ccc(F)cc2)SC(=S)N1NS(=O)(=O)c1ccccc1` the value was -3.17% (inactive); for `O=C(Nc1ccn(Cc2ccccc2)n1)c1n[nH]c([N+](=O)[O-])c1Cl`, 0.241% (inactive). Take `O=S(=O)(Nc1ncccn1)c1ccc(NS(=O)(=O)c2cccc(Cl)c2Cl)cc1`: the inhibition is 1.24% (inactive).

Take `O=C(O)CC/C(=C\c1cc2c(cc1Br)OCO2)c1nc2ccccc2s1`: the inhibition is 17.4% (inactive). For `C/C(=N\Nc1nncc2ccccc12)c1ccc(Cl)c([N+](=O)[O-])c1` the value was -6.62% (inactive); for `COc1ccc(C(=O)Nc2cccc(NC(=O)c3ccc(OC)cc3OC)n2)c(OC)c1`, 10.1% (inactive); for `COC(C[C@@H](O)[C@H](C)[C@H](O)COCc1ccccc1)OC`, -0.14% (inactive). As for `COc1cccc(C(=O)c2cc3ccc(O)cc3oc2=O)c1`, the inhibition is 69.5% (active). For `CC(=O)Nc1ccc(S(=O)(=O)NCC2CCC(C(=O)NCCc3ccccc3)CC2)cc1` (stereo not given) the value was -0.696% (inactive); for `CCCCC(=O)Nc1ccccc1N1CCN(c2ccc(F)cc2)CC1`, 2.05% (inactive). For `Cc1c(C#N)c(NC(=O)c2ccccc2)n(Cc2ccccc2)c1C` the value was -12.1% (inactive).

Regarding `COc1ccc(NC(=O)CC2C(=O)OCC3CCCCN32)cc1Cl` (stereo not given), the inhibition is 7.17% (inactive). For `COc1ccc(C2=NS(=O)(=O)N(C)C(C(=O)N(C)Cc3ccccc3)=C2)cc1` the value was 0.338% (inactive). For `CN(CCO)c1ccc(/C=N/Nc2nncc3ccccc23)cc1` the value was 76.1% (active); for `CC(C)(CNCC(O)c1ccccc1)N1CCOCC1` (stereo not given), 1.36% (inactive); for `O=C(CCn1nnnc1CN1CCOCC1)N1CCC(c2ccccc2Cl)C1` (stereo not given), 2.44% (inactive). For `COc1cc(NC(=S)NNC(=O)CC(C)C)c(OC)cc1Cl` the value was -6.51% (inactive); for `COc1cc(OC)cc(-c2nnc(SCC(=O)Nc3ccc(C(=O)O)cc3)s2)c1`, -1.66% (inactive).

Consider `O=C(NCC1(N2CCCCC2)CCCCC1)c1ccc(NS(=O)(=O)c2ccc(F)cc2)cc1`, for which the inhibition is 52.6% (active).

Take `Cc1nonc1C(=O)N/N=C/c1ccc(O)cc1`: the inhibition is 103% (active). In the case of `O=C(NCc1ccccc1)C1CCN(C(=O)Cc2ccccc2)CC1` it was -35.6% (inactive); in that of `COc1ccc(/C=N/NC(=O)Cn2cc(C(F)(F)F)ccc2=O)cc1`, 3.51% (inactive); in that of `CCOC(=O)C1C(c2ccc(Cl)cc2)NC(=S)NC1(O)C(F)(F)F` (stereo not given), -3.31% (inactive). In the case of `CCOC(=O)C1C(c2ccc(O)cc2)NC(=O)NC1(O)C(F)(F)F` (stereo not given) it was -5.44% (inactive); in that of `COc1ccc(C(C(=O)NC(C)(C)C)N(Cc2ccc(F)cc2)C(=O)CCC(=O)Nc2cc(C)on2)cc1` (stereo not given), 2.89% (inactive). In the case of `Cc1c(Cl)cccc1NC(=S)NCC(O)c1ccccc1` (stereo not given) it was 3.98% (inactive). Take `COc1ccc(S(=O)(=O)NC(C)C(=O)Nc2cccc([N+](=O)[O-])c2)cc1` (stereo not given): the inhibition is 3.55% (inactive). In the case of `COc1ccc(/C=N/NC(=O)c2ccc3c(c2)OCCO3)c(OC)c1` it was -1.2% (inactive). For `Cc1ccc(OCC(=O)Oc2ccccc2[N+](=O)[O-])cc1` the value was -2.97% (inactive); for `Cc1sc2ncn(CC(=O)NCCCC(=O)N(C)Cc3ccccc3)c(=O)c2c1C`, 10.8% (inactive). In the case of `Cc1cccc(NC(=O)CCn2c(=O)oc3ccccc32)c1` it was 8.63% (inactive).

In the case of `COc1ccc(-n2cc(-c3ccccc3)c3c(=S)nc[nH]c32)cc1`, the inhibition is 5.15% (inactive).

Turning to `CCN(CC(=O)NCc1cccs1)S(=O)(=O)c1ccc(NC(C)=O)cc1`, the inhibition was -21.6% (inactive).

In the case of `[O-][N+]12CCCCC1CCCC2CO` (stereo not given), the inhibition is 4.81% (inactive). For `CC(C)(C)c1cc[n+](-c2[nH]c(=O)sc2/C=N/N=C(\[O-])c2ccccc2)cc1` the value was 3.87% (inactive); for `N#Cc1c(N)nc2c3c(sc(=N)c2c1N)NC(=O)CC3c1ccccc1Cl` (stereo not given), -3.78% (inactive); for `Cc1ccc(C)c(OCCC(=O)OCC(=O)N2CCN(c3ccccc3)CC2)c1`, -18.4% (inactive). For `CCN1CCN(C(=O)C2CCCN(S(=O)(=O)c3ccc(OC)c(OC)c3)C2)CC1` (stereo not given) the value was 5.04% (inactive); for `Cc1cccc(N2CC(C)Cn3c2nc2c3c(=O)n(CC(=O)OCc3ccccc3)c(=O)n2C)c1` (stereo not given), 55.7% (active); for `CC(=O)Nc1ccc(C(=O)/C=C/c2ccc[nH]2)cc1`, -21.1% (inactive). For `C=C(C)COc1ccc(-c2ncncc2-c2ccc(OC)cc2)c(O)c1` the value was 3.43% (inactive); for `CCCCn1c(N)c(N(CCC(C)C)C(=O)c2ccc(COc3ccccc3)o2)c(=O)[nH]c1=O`, -0.548% (inactive).

As to `CC(=O)CCS(=O)(=O)c1ccc(C)c(C)c1`, the inhibition was 3.49% (inactive). For `NNC(=O)CNC(c1ccccc1)c1cc(Cl)ccc1NC(=O)c1ccccc1` (stereo not given) the value was 2.02% (inactive); for `Cc1nc(N)c(Br)c(C)c1Br`, -11.2% (inactive).

In the case of `CC1CCCCN1S(=O)(=O)c1ccc(C(=O)Nc2nnc(-c3cccs3)o2)cc1` (stereo not given), the inhibition is -0.561% (inactive). For `CC(C(=O)NC1CCCCC1)N1C(=O)c2cccc3cccc1c23` (stereo not given) the value was 7.75% (inactive); for `CN(C)S(=O)(=O)c1cccc(C(=O)OCC(=O)N2CCCC2=O)c1`, -9.7% (inactive); for `CCOc1ccc(S(=O)(=O)Nc2cccc(C(=O)NCC3(N4CCCCC4)CCCCC3)c2)cc1`, 5.48% (inactive). For `Cc1ccnc(NC(=O)c2ccoc2C)c1` the value was 50.8% (active). Turning to `COc1cc(SC)ccc1C(=O)Nc1cc(C)ccn1`, the inhibition was 5.66% (inactive). For `Cc1nc2cc(NC(=O)Nc3cccc(F)c3)ccc2n1C` the value was 56.5% (active); for `COc1ccc(C(C)=O)cc1CN1C(=O)NC2(CCCCC2C)C1=O` (stereo not given), -14.5% (inactive); for `O=C(CCN1CCc2ccccc2C(O)(c2ccccc2)C1)c1ccc2c(c1)OCCO2` (stereo not given), -76.9% (inactive). For `Cc1ccc2c(cnn2C(=O)CCC(=O)NC2CCCC2)c1` the value was 6.24% (inactive). In the case of `Cc1ccc(S(=O)(=O)c2nc(NCCCn3ccnc3)sc2Cl)cc1` it was -1.94% (inactive); in that of `CCOc1ccc(CCNC(=O)COC(=O)C2CCN(c3ccc(C(F)(F)F)cn3)CC2)cc1OCC`, -1.24% (inactive); in that of `COc1ccc(Cc2nnc(NC(=O)c3ccc(OC)cc3OC)s2)cc1`, -12.4% (inactive).

With `CCOC(CNC(=O)C(=O)NCC(c1ccco1)N1CCN(c2ccc(OC)cc2)CC1)OCC` (stereo not given), the inhibition was -9.05% (inactive). As for `O=C1[C@@H]2C(c3cccnc3)=NO[C@@H]2C(=O)N1c1ccc(Cl)cc1Cl`, the inhibition was 3.23% (inactive).

As for `Brc1ccc(C2CC(c3ccccc3)=Nc3ccccc3N2)cc1` (stereo not given), the inhibition is 7.02% (inactive). For `CCN1C(=NCc2ccc(OC)cc2)N[C@@H](CCc2ccccc2)[C@H](C(=O)NCc2ccc(OC)cc2)[C@H]1C` the value was 9.74% (inactive). In the case of `CNC(=O)C1CC(=O)N(Cc2ccc3c(c2)OCO3)C(=Nc2ccc(F)cc2)S1` (stereo not given) it was -5.44% (inactive); in that of `COc1ccc(C(=O)NC2CC2)cc1OC1CCN(C/C=C/c2ccccc2)CC1`, -4.81% (inactive); in that of `CNC(=S)N1CCC(NC(=O)C(Cc2ccc(F)cc2)NC(C)=O)CC1` (stereo not given), 0.885% (inactive). In the case of `Cc1nc2ccc(C(=O)N/N=C/c3ccc(O)cc3)cc2[nH]1`, the inhibition is -1.64% (inactive). In the case of `CC1(C)CC[C@]2(C(=O)O)CC[C@]3(C)C(=CCC4[C@@]5(C)CC[C@H](O)C(C)(C)C5[C@H](O)C[C@]43C)[C@@H]2C1` (stereo not given in full) it was 3.05% (inactive).

On to `O=C(CN1CCOCC1)N1CCCc2c1c(=O)oc1ccc(OCc3ccccc3)cc21`, for which the inhibition is -1.74% (inactive). As for `CC1CCC2(CC1)NC(=O)N(Cc1nnc(-c3cccs3)o1)C2=O` (stereo not given), the inhibition is 3.04% (inactive). Take `COC(=O)c1c(NC(=O)CN2C(=O)NC(CCc3ccccc3)C2=O)sc2c1CCCCC2` (stereo not given): the inhibition was -0.263% (inactive). For `O=C(COC(=O)c1ccc[nH]c1=O)Nc1ccc2c(c1)OC(F)(F)O2` the value was 5.92% (inactive). For `COc1ccc(C(=O)COC(=O)c2ccc3ccccc3n2)cc1` the value was -2.98% (inactive); for `CCN(CC)C(=O)Oc1ccc(Br)cc1C(=O)Nc1ccc(F)c(Cl)c1`, -3.91% (inactive); for `O=C(Nc1cccc(-c2cscn2)c1)C1CCN(Cc2ccsc2)CC1`, -6.81% (inactive). For the compound `Cc1ccc(N=Cc2c(O)n(-c3nccs3)c(=O)c3ccccc23)c(C)c1`, the inhibition is -7.35% (inactive). For `COc1ccc(-c2cn3ccc(C)cc3n2)cc1` the value was 64.2% (active); for `NS(=O)(=O)c1ccc2nc(NC(=O)C3=COCCO3)sc2c1`, -2.24% (inactive).

With `C=CCn1c(C)cc(C2=NNC(=NCC)SC2)c1C`, the inhibition is 50.4% (active).

As for `CC(CCc1ccc(O)cc1)NCc1ccc(Cl)cc1Cl` (stereo not given), the inhibition was 1.67% (inactive). With `COC(=O)c1sc(NC(=O)c2ccc(OC)cc2OC)nc1C`, the inhibition was 57.3% (active). In the case of `Cc1cccc(Cn2c(N3CCN(c4ccccc4)CC3)nc3c2c(=O)n(C)c(=O)n3C)c1`, the inhibition was 1.96% (inactive). In the case of `O=C(c1ccco1)N1CCN(C(=O)c2ccc(COc3ccc(F)cc3)o2)CC1` it was 60.5% (active). For `Cc1nn(C)c(Cl)c1CN1CCC(Oc2ccc(C(=O)N3CCCC3)cc2)CC1`, the inhibition was 0.366% (inactive). For `CCn1c(SC(C)C(=O)Nc2ccc(N3CCOCC3)cc2)nnc1-c1ccco1` (stereo not given) the value was -6.89% (inactive); for `COc1ccc(/C=N/NC(=O)c2ccccc2)cc1OS(=O)(=O)c1ccccc1`, 2.24% (inactive). For `COc1ccccc1OCc1ccc(C(=O)N2CCN(C)CC2)o1` the value was -1.97% (inactive). For `O=C(Cc1cccs1)Nc1nnc(SCc2ccc(F)cc2)s1` the value was -6.18% (inactive); for `OC(CNCc1ccc(Cl)c(Cl)c1)c1ccccc1` (stereo not given), 52.7% (active). As to `CCOC(=O)c1cc2cc3ccccc3cc2oc1=O`, the inhibition was 8.56% (inactive).

With `CC(C)Oc1ccc(CCc2n[nH]c(=S)n2Cc2ccccc2)cc1`, the inhibition is -6.11% (inactive). For `O=C(Nc1nnc(C2CC2)s1)c1ccccn1` the value was -0.73% (inactive). As to `COc1ccc(-c2nc(N)sc2C2(O)C(=O)Nc3c(Br)cc(F)cc32)cc1OC` (stereo not given), the inhibition was 7.83% (inactive).

As for `Cc1csc(Nc2ccc(Cl)cc2)[n+]1-c1ccc(Cl)cc1`, the inhibition is -1.67% (inactive). In the case of `COC(=O)CN1C(=O)C(C)(C)Oc2ccc(C(=O)Nc3cccc(OC)c3)cc21` it was -3.5% (inactive); in that of `CCCCc1ccc(S(N)(=O)=O)cc1`, 5.59% (inactive); in that of `CCOC(=O)C1CCN(Cc2nnc(-c3cccc(Br)c3)o2)CC1`, 2.47% (inactive).

As to `Cc1cnc(NC(=O)c2ccccn2)s1`, the inhibition is 52.7% (active). For `COc1ccccc1C(=O)COC(=O)CNS(=O)(=O)c1ccc(NC(C)=O)cc1` the value was 6.24% (inactive); for `O=[N+]([O-])c1ncc(Br)cc1Nc1ccccc1`, -1.96% (inactive).
